Compound activity as filed in PubChem BioAssay.
Shown is part of a subset that was picked to be rich in hits.
LmPK inhibitor: LmPK (Leishmania mexicana) enzyme inhibition. 290,000 compounds, 0.37% hits. purified LmPK, Kinase-Glo ATP luminescence, 1 h. Q27686. Potency, µM (titrated, usually from 57.5 µM), without a hit: at the top dose activity change, negative = inhibition, most hits filed as inhibitors; also: potency is read from the fitted curve at half-maximal effect; % is scaled to controls: 0 for no effect and ±100 for the full control effect
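qHTS format; LmPK 0.1 nM; substrates PEP 0.5 mM and ADP 0.1 mM. One-hour room-temperature incubation, then coupled luciferase luminescence; 0.5 nM enzyme wells mark activation.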
CHX counter: counter-screen hit for Shiga toxin inhibitors, cycloheximide. max response, %. cell reporter, cycloheximide protein synthesis inhibition counterscreen. 300,000 compounds, 12% hits; in the data active = max response mostly above about 13%, no sharp cut-off; inactive = mostly below about 14%; also: read at 38.3 µM for the half of the compounds with a filed dose; 0% is about no effect
Shiga inhibitor: Shiga toxin inhibition; Vero cells, Shiga toxin protein synthesis inhibition reporter; inhibition, % at 38.7 µM; 290,000 compounds, 9.2% hits; AID 2315; in the data active = inhibition mostly above about 28%, no sharp cut-off; inactive = mostly below about 43%; also: 0% is about no effect
RE007 growth inh: less growth of the S. pombe RE007 Vpr strain; AID 651644; S. pombe RE007 Vpr strain, BacTiter-Glo ATP luminescence, 24 h; Potency, µM (doses to about 92.2 µM), for inactives: top-dose activity change, negative = less growth, most hits filed as inhibitors; 360,000 compounds, 0.21% hits; active = well fitted falling curve with a large enough effect; inconclusive = small, poorly fitted or top-dose-only effect; inactive = no such curve, though single readings can be large or run the other way; also: potency is read from the fitted curve at half-maximal effect; % is scaled to controls: 0 for no effect and ±100 for the full control effect; nearly all actives have a fitted effect of over 50% in size
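Fission yeast strain RE007, carrying one chromosomally integrated HIV-1 vpr copy, was seeded at OD 0.01 in PMG+AL medium with 23 nL pinned compound. After 24 h at 30 °C and 99% humidity, viability was read by BacTiter-Glo luminescence.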
Giardia FBPA inh: Giardia lamblia aldolase inhibition; purified Giardia FBPA; Potency, µM (top dose mostly 59.6 µM), for the others: top-dose activity, negative = inhibition, actives largely listed as inhibitors; 290,000 compounds, 0.71% hits; also: potency is read from the fitted curve at half-maximal effect; % is scaled to controls: 0 for no effect and ±100 for the full control effect; nearly all actives have a fitted effect of over 55% in size
Target sequence (A8B2U2 whole entry, looked up): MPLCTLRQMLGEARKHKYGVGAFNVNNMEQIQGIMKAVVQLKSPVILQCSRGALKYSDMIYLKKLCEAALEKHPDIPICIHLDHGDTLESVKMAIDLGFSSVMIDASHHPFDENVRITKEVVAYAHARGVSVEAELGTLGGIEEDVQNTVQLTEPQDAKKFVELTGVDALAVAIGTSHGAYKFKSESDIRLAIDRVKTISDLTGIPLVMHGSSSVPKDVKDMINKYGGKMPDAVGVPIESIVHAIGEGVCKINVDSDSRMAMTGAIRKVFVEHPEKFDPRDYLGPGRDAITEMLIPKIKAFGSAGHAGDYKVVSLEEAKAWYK
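40 nM FBPA preincubated 10 min at RT with compound (up to 57.5 uM final), then substrate plus GAPDH/TPI/NAD/arsenate coupling and diaphorase/resazurin added. Fluorescence read after 20 min at RT, 525/598 nm.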
TbPYK inhibitor: inhibitors of Trypanosoma brucei pyruvate kinase | Potency, µM (series often up to 76.8 µM), without a hit: top-dose activity, negative = inhibition, usual class: inhibitors | 410,000 compounds, 0.12% hits | Q57TT1 | TbPYK enzyme, Kinase-Glo Plus ATP luminescence, 45 min | AID 624173; also: potency is read from the fitted curve at half-maximal effect; % is scaled to controls: 0 for no effect and ±100 for the full control effect; nearly all actives have a fitted effect of over 50% in size
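In this concentration-response screen, enzyme-free wells defined baseline while DMSO plates tracked drift. Each reaction combined TbPYK, substrate, compound and 130 uM ADP for 45 min at room temperature. Kinase-Glo Plus luminescence gave the signal.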
The depositor's hits bear a star; ? = inconclusive; nt = no result given; + = active, no number; [ ] = remark or other dose. Unless noted, calls follow the shape of the dose curve; as a rule, active = well fitted curve in the direction sought with a large enough effect; inconclusive = small, poorly fitted or top-dose-only effect, or another doubt; inactive = no such curve, though single readings can be large; an effect the other way counts as inactive or inconclusive.

SMILES	LmPK inhibitor	CHX counter	Shiga inhibitor	RE007 growth inh	Giardia FBPA inh	TbPYK inhibitor
O=C(Nc1sc2c(c1C(=O)O)CCCCC2)c1ccccc1	-22%	42*	104*	?	?	4%
Cc1cccc(NC(=O)/C=C/c2cccs2)n1	?	33*	40*	?	-18%	-1%
Cc1ccc(NC(=O)/C=C/c2cccs2)c([N+](=O)[O-])c1	3%	41*	63*	-7%	-3%	0%
Cc1cccc(OCC(=O)Nc2ccc3c(c2)C(=O)NC3=O)c1	8%	10	18	-9%	nt	0%
N#Cc1c(/N=C/C2C(=O)NC(=S)NC2=O)sc2c1CCCC2	-2%	1	-6	-19%	?	?
Fc1ccc(C2=NNC(=NCc3ccccc3)SC2)cc1F	-15%	34*	64*	10%	1%	?
CN1CCN(C(=O)c2ccc3c(=O)n(CCc4ccccc4)c(=S)[nH]c3c2)CC1	nt	nt	nt	6%	nt	?
O=C(Nc1cc(Br)ccc1O)c1cc(-c2ccco2)on1	-7%	19	59*	0%	-8%	-4%
CC(C)C[C@H](NC(=O)[C@H](CCCCN)NC(=O)[C@H](CCC(N)=O)NC(=O)[C@H](Cc1cnc[nH]1)NC(=O)[C@H](Cc1cnc[nH]1)NC(=O)[C@@H](N)C(C)C)C(=O)N[C@H](C(=O)N[C@@H](Cc1ccccc1)C(=O)N[C@@H](Cc1ccccc1)C(=O)N[C@@H](C)C(=O)N[C@@H](CCC(=O)O)C(=O)N[C@@H](CC(=O)O)C(=O)N[C@H](C(=O)NCC(=O)N[C@@H](CO)C(=O)N[C@@H](CC(N)=O)C(=O)N[C@@H](CCCCN)C(=O)O)C(C)C)C(C)C	nt	-11	-9	nt	2%	nt
CN(C(=O)CCc1nc2ccccc2s1)c1ccccc1	0%	21*	1	8%	7%	2%
CCC1=C2CC[C@H]3C(=O)NC(=O)[C@H]3[C@H]2[C@@]2(C)C(=NCC(=O)OC)OC(=O)N2C1=O	nt	nt	nt	nt	2%	nt
O=c1[nH]c(CSc2ccccn2)nc2c1oc1ccccc12	-10%	49*	91*	-2%	-8%	-2%
COc1cc(OC)cc(C2=Nn3c(nnc3-c3cccc(OC)c3)SC2)c1	nt	1	-2	nt	8%	nt
COc1ccc(OC)c(/C=N/OC(=O)Nc2ccc(Cl)cc2)c1	-2%	4	11	-11%	-9%	7%
O=[N+]([O-])c1ccc(CSc2ccccn2)cc1	0%	39*	48	3%	1%	11%
COc1ccccc1-c1noc(-c2ccc(N3CCN(c4ccccc4)CC3)c([N+](=O)[O-])c2)n1	nt	nt	nt	nt	nt	-2%
FC(F)(F)c1ccc(-c2csc(-c3ccno3)n2)cc1	1%	39*	84*	-28%	-13%	3%
COc1ccc2[nH]cc(C(=O)CN3CCC(C)CC3)c2c1	2%	35*	76*	19%	-1%	-9%
O=C(/C=C/c1cccs1)Nc1ccncc1	-3%	44*	63*	-20%	1%	1%
COc1cccc(-c2nc3ccc(C(=O)N4CCCC(O)C4)cc3o2)c1 (stereo not given)	-7%	59*	112*	15%	nt	-7%
COc1cc(C2c3c(-c4cc(C)ccc4O)n[nH]c3C(=O)N2CCCO)ccc1OCCC(C)C (stereo not given)	nt	nt	nt	nt	nt	-12%
O=C(O)/C=C/C(=O)Nc1ccc(Oc2ncnc3cc(Cl)ccc23)nc1	8%	26*	58*	32µM*	5%	3%
CCNc1ncc2nc(CCc3ccccc3)c(=O)n(CCC#N)c2n1	nt	nt	nt	nt	9%	nt
CCCOC(=O)NCCCN(C)C	nt	-8	-6	nt	0%	nt
CSc1ccc(CN(C)C(=O)c2cc3ccccc3o2)cc1	-3%	39*	87*	35%	11%	0%
SMILES	LmPK inhibitor	CHX counter	Shiga inhibitor	RE007 growth inh	Giardia FBPA inh	TbPYK inhibitor
COc1ccc(NC(=O)CSc2nc(N)c3cc4c(nc3n2)CCCC4)c(OC)c1	-1%	-3	-10	-9%	3%	-4%
Cc1cc2oc(C(=O)Nc3ccc(S(=O)(=O)N4CCCCCC4)cc3)cc(=O)c2cc1C	nt	nt	nt	nt	nt	3%
COc1ccc(OCc2cc(C(=O)N(C)CCC3CCOCC3)no2)c(Cl)c1	-7%	32*	60*	3%	nt	-24%
O=C(NC(=S)Nc1ccc(Br)c(Cl)c1)C1CC1	-7%	26*	32*	4%	nt	3%
CN(C)c1cccc(C(=O)N2CCCC(CCC(=O)NCc3ccccc3F)C2)c1 (stereo not given)	-2%	30*	16	6%	-3%	-5%
CCN(CC)c1ccc(/C=C2/C(=O)c3ccc(C(=O)O)cc3C2=O)cc1	?	77*	68*	-24%	-3%	?
O=C1N=c2ccccc2=C1c1sc(NS(=O)(=O)Cc2ccccc2)nc1O	?	-4	-2	1%	10%	-16%
CCOc1ccc(N=C(C)Nc2ccc(OCC)cc2)cc1	nt	nt	nt	nt	nt	-2%
Oc1ccccc1C=Nc1cccc2ccccc12	-7%	-3	1	-2%	7%	0%
N/C(=N\OC(=O)c1ccccc1)c1ccn[nH]1	-20%	25*	49*	?	nt	-25%
COc1ccc2c3c1O[C@H]1C[C@H](O)C=C[C@@]31CCN(C)C2	nt	nt	nt	nt	8%	nt
O=C(C1CCN(C2CC(=O)N(c3ccc(F)cc3)C2=O)CC1)N1CCOCC1 (stereo not given)	-12%	2	11	50µM*	1%	6%
CCC1CCCCN1S(=O)(=O)c1cc(C(=O)Nc2ccc(C)c(F)c2)ccc1F (stereo not given)	nt	nt	nt	nt	nt	-6%
COc1cccc(NC(=O)CN(C)C(=O)CNC(=O)c2ccc(Oc3ccccc3)cc2)c1	nt	nt	nt	-4%	nt	-1%
COc1cc(Cl)ccc1OCc1cc(C(=O)N(C)CCc2cnn(C)c2)no1	2%	64*	115*	8%	10%	5%
O=C(CSc1ccccc1)Nc1nccs1	-5%	28*	50*	-6%	1%	5%
CC(=O)N1CCc2cc(C(=O)CN3CCN(c4ccccn4)CC3)ccc21	6%	37*	77*	-14%	-20%	0%
Nc1ccccc1C(=O)NN=Cc1cccnc1	nt	nt	nt	1%[18.4 µM]	nt	4%
COc1cc(-c2noc(-c3ccc(NCCc4ccccc4)c([N+](=O)[O-])c3)n2)cc(OC)c1OC	nt	nt	nt	nt	nt	2%
COc1ccc(N2C(=O)c3ccccc3NC2(C)C)cc1	3%	15	73*	10%	0%	0%
COc1ccc(CCn2c3c(c(=O)[nH]c2=O)C(NC(=O)c2ccccc2F)(C(F)(F)F)C(=O)N3)cc1OC (stereo not given)	nt	nt	nt	nt	nt	5%
C=C1c2ccccc2NC(=O)N1c1ccc(OC)cc1	0%	12*	36	-8%	-4%	2%
Cc1ccc(OCC(=O)Nc2cc(NC(=O)COc3ccc(C)c(C)c3)cc(C(=O)O)c2)cc1C	1%	1	9	16%	7%	-1%
COc1ccc(S(=O)(=O)N2CCN(c3ccccc3)CC2)cc1-c1noc(C)n1	nt	6	-9	nt	nt	-2%
CCOc1ccc(CNC(=O)CN2N=C(c3ccccc3)CCC2=O)cc1OC	nt	nt	nt	nt	nt	3%
CC(C)(S)C(=O)N[C@H](CS)C(=O)O	nt	nt	nt	nt	nt	-20%
Cc1ccc(C(=O)NCCc2csc(-c3cccc(F)c3)n2)cc1C	nt	nt	nt	nt	nt	-3%
c1csc(CNc2ncnc3nc[nH]c23)c1	-2%	16*	15	-2%	-5%	2%
